The term residual activity denotes the share of the control activity or signal that is left under treatment. A high value points to a small loss of activity.

For one molecule, residual activity results are on record in ChEMBL document CHEMBL2218924, “A broad activity screen in support of a chemogenomic map for kinase signalling research and drug discovery” (Biochem J, 2013).

Assay [1] concerns the target T1, Serine/threonine-protein kinase TBK1 (Homo sapiens) (UniProt Q9UHD2).
T1 sequence (whole entry): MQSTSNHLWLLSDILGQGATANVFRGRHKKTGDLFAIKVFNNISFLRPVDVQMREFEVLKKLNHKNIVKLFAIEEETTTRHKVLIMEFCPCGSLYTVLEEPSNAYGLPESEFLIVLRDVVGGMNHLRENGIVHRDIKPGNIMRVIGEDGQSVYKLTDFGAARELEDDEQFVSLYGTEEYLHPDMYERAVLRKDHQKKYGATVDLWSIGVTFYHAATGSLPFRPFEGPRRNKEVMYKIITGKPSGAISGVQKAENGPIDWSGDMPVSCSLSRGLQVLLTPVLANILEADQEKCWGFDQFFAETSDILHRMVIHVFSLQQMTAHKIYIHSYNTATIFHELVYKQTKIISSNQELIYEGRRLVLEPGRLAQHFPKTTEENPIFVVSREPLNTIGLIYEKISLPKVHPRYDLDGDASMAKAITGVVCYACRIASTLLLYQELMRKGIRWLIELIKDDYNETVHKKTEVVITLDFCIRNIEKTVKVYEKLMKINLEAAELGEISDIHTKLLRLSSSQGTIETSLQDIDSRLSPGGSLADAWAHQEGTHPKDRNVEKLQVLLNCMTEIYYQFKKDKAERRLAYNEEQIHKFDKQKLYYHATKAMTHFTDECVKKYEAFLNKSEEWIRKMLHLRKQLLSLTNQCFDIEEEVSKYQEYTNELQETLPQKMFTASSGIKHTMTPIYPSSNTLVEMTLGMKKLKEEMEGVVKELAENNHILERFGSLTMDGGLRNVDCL
The note with it: at 10 µM.

Assay [2] concerns the target T2, TGF-beta receptor type-1 (Homo sapiens) (UniProt P36897).
T2 sequence (whole entry): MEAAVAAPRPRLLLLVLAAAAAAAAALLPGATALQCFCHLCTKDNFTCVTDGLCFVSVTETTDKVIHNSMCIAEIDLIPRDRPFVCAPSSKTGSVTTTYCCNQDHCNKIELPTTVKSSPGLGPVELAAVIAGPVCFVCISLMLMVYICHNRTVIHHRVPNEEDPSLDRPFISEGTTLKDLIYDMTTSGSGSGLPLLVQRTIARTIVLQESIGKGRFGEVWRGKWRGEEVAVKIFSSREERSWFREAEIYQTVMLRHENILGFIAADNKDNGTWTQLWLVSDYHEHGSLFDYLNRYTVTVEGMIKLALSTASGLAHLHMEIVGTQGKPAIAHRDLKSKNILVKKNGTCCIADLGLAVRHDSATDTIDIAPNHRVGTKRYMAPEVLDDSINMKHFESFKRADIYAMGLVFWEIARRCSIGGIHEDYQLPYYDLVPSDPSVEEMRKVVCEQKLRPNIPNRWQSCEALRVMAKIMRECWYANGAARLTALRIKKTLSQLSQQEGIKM
As to conditions: at 1 µM.

In assay [3] the target is T2, TGF-beta receptor type-1 (Homo sapiens). The note with it: at 10 µM.
For assay [4], the target named is T3, Inhibitor of nuclear factor kappa-B kinase subunit alpha (Homo sapiens) (UniProt O15111).
T3 sequence (whole entry): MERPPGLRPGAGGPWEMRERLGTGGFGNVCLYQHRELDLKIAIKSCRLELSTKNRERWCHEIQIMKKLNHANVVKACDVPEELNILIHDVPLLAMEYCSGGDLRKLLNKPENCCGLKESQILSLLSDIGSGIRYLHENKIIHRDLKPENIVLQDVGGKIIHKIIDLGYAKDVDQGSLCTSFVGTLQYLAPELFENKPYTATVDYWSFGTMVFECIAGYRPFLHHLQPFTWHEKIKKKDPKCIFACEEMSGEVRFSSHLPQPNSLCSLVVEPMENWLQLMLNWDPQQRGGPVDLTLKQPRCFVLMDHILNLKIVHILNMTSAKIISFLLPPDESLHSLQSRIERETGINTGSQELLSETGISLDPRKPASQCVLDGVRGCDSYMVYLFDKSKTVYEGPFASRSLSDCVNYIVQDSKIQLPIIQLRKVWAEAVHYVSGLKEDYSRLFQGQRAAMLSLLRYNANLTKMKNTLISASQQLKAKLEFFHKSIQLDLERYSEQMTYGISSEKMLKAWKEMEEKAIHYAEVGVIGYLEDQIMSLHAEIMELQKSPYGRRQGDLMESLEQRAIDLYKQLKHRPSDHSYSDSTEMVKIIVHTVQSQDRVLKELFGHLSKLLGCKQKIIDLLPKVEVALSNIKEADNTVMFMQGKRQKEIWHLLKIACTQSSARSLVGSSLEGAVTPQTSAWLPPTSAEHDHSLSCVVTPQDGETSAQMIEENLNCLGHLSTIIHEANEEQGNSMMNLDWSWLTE
As to conditions: at 1 µM.

The target of assay [5] is T3, Inhibitor of nuclear factor kappa-B kinase subunit alpha (Homo sapiens). The note with it: at 10 µM.
The target in assay [6] is T4, Inhibitor of nuclear factor kappa-B kinase subunit beta (Homo sapiens) (UniProt O14920).
T4 sequence (whole entry): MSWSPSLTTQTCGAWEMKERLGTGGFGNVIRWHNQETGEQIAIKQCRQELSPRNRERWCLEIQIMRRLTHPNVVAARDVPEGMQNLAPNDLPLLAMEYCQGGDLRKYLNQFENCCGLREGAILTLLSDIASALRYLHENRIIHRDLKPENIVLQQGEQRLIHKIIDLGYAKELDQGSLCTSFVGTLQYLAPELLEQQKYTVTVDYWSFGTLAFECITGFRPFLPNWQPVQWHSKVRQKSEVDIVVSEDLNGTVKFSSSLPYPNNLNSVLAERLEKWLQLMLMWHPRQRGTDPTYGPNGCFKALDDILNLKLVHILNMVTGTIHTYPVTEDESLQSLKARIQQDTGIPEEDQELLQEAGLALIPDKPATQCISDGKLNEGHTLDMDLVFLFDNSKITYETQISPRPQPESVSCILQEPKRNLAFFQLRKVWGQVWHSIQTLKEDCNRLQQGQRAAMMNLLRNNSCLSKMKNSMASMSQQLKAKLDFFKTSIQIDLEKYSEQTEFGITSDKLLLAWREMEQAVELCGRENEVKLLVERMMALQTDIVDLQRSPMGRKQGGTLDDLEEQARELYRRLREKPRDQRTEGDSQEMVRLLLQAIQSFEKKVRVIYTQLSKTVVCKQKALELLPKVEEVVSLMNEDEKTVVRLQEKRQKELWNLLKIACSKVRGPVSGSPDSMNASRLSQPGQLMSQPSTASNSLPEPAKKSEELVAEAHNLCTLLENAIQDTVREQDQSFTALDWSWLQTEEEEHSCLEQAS
As to conditions: at 1 µM.

The target of assay [7] is T4, Inhibitor of nuclear factor kappa-B kinase subunit beta (Homo sapiens). The note with it: at 10 µM.

For `N#CC(C#N)=C(N)/C(C#N)=C/c1ccc(O)cc1`, the residual activity in assay [1] was found to be 72%; in assay [2], 91%; in assay [3], 91%; in assay [4], 96%; in assay [5], 92%; in assay [6], 99%. Further, the residual activity in assay [7] came out at 93%.
